The panel holds about 79,000 compounds, 15% with a hit somewhere; the sample as a whole holds those more often. Values without a mark were called inactive. Calls of active or inactive are those of the source. Cut-off read from the data, not from the text of the source: active = growth inhibition above about 70%; inactive = the rest.

Among the data in PubChem BioAssay (NCI) are growth inhibition values, retold here.

Assay [1] is described as follows: NCI Yeast Anticancer Drug Screen. Data for the rad50 strain (AID 155).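 Note: 0% = growth of vehicle-only cultures of the same strain.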 The conditions noted are these: S. cerevisiae rad50 strain growth inhibition, active compounds read high. The method in brief: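 Relative growth inhibition (compound vs vehicle) was measured in yeast with a defined repair-gene alteration.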
A short description of assay [2]: NCI Yeast Anticancer Drug Screen. Data for the mec2-1 strain (AID 157). The conditions noted are these: S. cerevisiae mec2-1 strain, active compounds read high. The method in brief:
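Vehicle-treated cultures served as reference for growth inhibition of compound-exposed mec2-1 yeast.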

Assay [3] in a line: NCI Yeast Anticancer Drug Screen. Data for the sgs1 mgt1 strain (AID 161).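 Note: 0% = growth of cultures given vehicle only.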 To be noted: S. cerevisiae sgs1 mgt1 strain, active compounds read high. In outline:
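Genetically altered yeast, compound exposure, growth inhibition relative to vehicle.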

A short description of assay [4]: NCI Yeast Anticancer Drug Screen. Data for the cln2 rad14 strain (AID 165).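 Note: 0% = growth equal to vehicle treated cultures.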 To be noted: S. cerevisiae cln2 rad14 strain, active compounds read high. In outline:
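Each compound was tested on cln2 rad14 yeast. Inhibition of growth was calculated against vehicle-exposed controls.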

Assay [5] can be described thus: NCI Yeast Anticancer Drug Screen. Data for the bub3 strain (AID 167). The conditions noted are these: S. cerevisiae bub3 mutant strain, active compounds read high. In outline: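 Screening used yeast with an engineered genetic alteration affecting cell cycle control. Compound-exposed cultures were compared with vehicle cultures, and reduced growth was taken as inhibition.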

Assay [6] in a line: NCI Yeast Anticancer Drug Screen. Data for the mlh1 rad18 strain (AID 175). To be noted: S. cerevisiae mlh1 rad18 strain growth inhibition, active compounds read high. In outline:
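Vehicle-treated cultures served as the reference for growth inhibition in a yeast strain carrying DNA damage repair alterations exposed to each compound.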

Where [7] appears, read: at 5.0 µM (retest, dose inferred, filed as 0.5).
The mark [8] stands for this setting: at 50.0 µM (retest, dose inferred, filed as 5.0).

As for `Cc1cc(C)c2c(c1)sc1nncn12`, the growth inhibition in assay [1] (setting [7]) was 62%; in assay [1] (setting [8]), 96% (active); in assay [1] (at 50.0 µM), 97.9% (active); in assay [2] (setting [7]), 57%; in assay [2] (setting [8]) it was 96% (active); in assay [2] (at 50.0 µM), 97.8% (active). Besides, the growth inhibition in assay [3] (setting [7]) is 53%; in assay [3] (setting [8]), 97% (active); in assay [3] (at 50.0 µM), 96% (active); in assay [4] (setting [7]), 46%; in assay [4] (setting [8]) it was 96% (active); in assay [4] (at 50.0 µM), 97.6% (active). Also, the growth inhibition was 70% (active) in assay [5] (setting [7]); 97% (active) in assay [5] (setting [8]); 98.9% (active) in assay [5] (at 50.0 µM); 93% (active) in assay [6] (setting [7]); 97% (active) in assay [6] (setting [8]); 98.9% (active) in assay [6] (at 50.0 µM).
As for `COc1ccc(-c2cc3ccccc3c(=O)n2Cc2ccccc2)cc1`, the growth inhibition in assay [1] (setting [7]) was 8%; in assay [1] (setting [8]), 66%; in assay [1] (at 50.0 µM), 78.3% (active); in assay [2] (setting [7]), 11%; in assay [2] (setting [8]), 74% (active); in assay [2] (at 50.0 µM), 88.4% (active). Also, the growth inhibition is 13% in assay [3] (setting [7]); 73% (active) in assay [3] (setting [8]); 83.7% (active) in assay [3] (at 50.0 µM); 6% in assay [4] (setting [7]); 57% in assay [4] (setting [8]); 74% (active) in assay [4] (at 50.0 µM). The growth inhibition in assay [5] (setting [7]) was 8%; in assay [5] (setting [8]) it was 63%; in assay [5] (at 50.0 µM), 89.3% (active); in assay [6] (setting [7]), 11%; in assay [6] (setting [8]) it was 66%; in assay [6] (at 50.0 µM), 79.3% (active).
Take `CCOc1ccccc1NC1=C(Cl)C(=O)c2ccccc2C1=O`: the growth inhibition in assay [1] (setting [7]) was 99% (active); in assay [1] (setting [8]) it was 97% (active); in assay [1] (at 50.0 µM), 23.9%; in assay [2] (setting [7]), 99% (active); in assay [2] (setting [8]), 98% (active); in assay [2] (at 50.0 µM) it was 97.9% (active). For the same compound, the growth inhibition in assay [3] (setting [7]) is 100% (active); in assay [3] (setting [8]) it was 98% (active); in assay [3] (at 50.0 µM), 98% (active); in assay [4] (setting [7]) it was 99% (active); in assay [4] (setting [8]) it was 98% (active); in assay [4] (at 50.0 µM), 97% (active). Moreover, the growth inhibition in assay [5] (setting [7]) was 99% (active); in assay [5] (setting [8]), 97% (active); in assay [5] (at 50.0 µM) it was 97.8% (active); in assay [6] (setting [7]) it was 99% (active); in assay [6] (setting [8]), 97% (active); in assay [6] (at 50.0 µM), 96.1% (active).
Take `CC1(c2ccccc2)OC(=O)C=CC1=O` (stereo not drawn): the growth inhibition is 15% in assay [1] (setting [7]); 99% (active) in assay [1] (setting [8]); 99.4% (active) in assay [1] (at 50.0 µM); 28% in assay [2] (setting [7]); 98% (active) in assay [2] (setting [8]); 99.7% (active) in assay [2] (at 50.0 µM). Also, the growth inhibition in assay [3] (setting [7]) is 21%; in assay [3] (setting [8]) it was 97% (active); in assay [3] (at 50.0 µM), 99.5% (active); in assay [4] (setting [7]), 8%; in assay [4] (setting [8]), 100% (active); in assay [4] (at 50.0 µM) it was 99% (active). For the same compound, the growth inhibition in assay [5] (setting [7]) was 32%; in assay [5] (setting [8]), 100% (active); in assay [5] (at 50.0 µM), 99.5% (active); in assay [6] (setting [7]) it was 27%; in assay [6] (setting [8]), 99% (active); in assay [6] (at 50.0 µM) it was 99.5% (active).
Regarding `Cc1ccc(S(=O)(=O)C(C#N)(CCC(=O)/C=C/c2ccccc2)CCC(=O)/C=C/c2ccccc2)cc1`, the growth inhibition in assay [1] (setting [7]) was 1%; in assay [1] (setting [8]), 6%; in assay [1] (at 50.0 µM), 16.2%; in assay [2] (setting [7]), -4%; in assay [2] (setting [8]), 35%; in assay [2] (at 50.0 µM) it was 2.35%. In addition, the growth inhibition is 2% in assay [3] (setting [7]); -2% in assay [3] (setting [8]); 26.9% in assay [3] (at 50.0 µM); 3% in assay [4] (setting [7]); 4% in assay [4] (setting [8]); 77.3% (active) in assay [4] (at 50.0 µM). The growth inhibition is -3% in assay [5] (setting [7]); -2% in assay [5] (setting [8]); -9.3% in assay [5] (at 50.0 µM); 1% in assay [6] (setting [7]); -28% in assay [6] (setting [8]); 20% in assay [6] (at 50.0 µM).
Regarding `ON1CCc2c([nH]c3ccccc23)C1c1ccc(Cl)cc1` (stereo not drawn), the growth inhibition was -8% in assay [1] (setting [7]); 93% (active) in assay [1] (setting [8]); 54.5% in assay [1] (at 50.0 µM); -9% in assay [2] (setting [7]); 91% (active) in assay [2] (setting [8]); 34.4% in assay [2] (at 50.0 µM). Moreover, the growth inhibition in assay [3] (setting [7]) was 1%; in assay [3] (setting [8]), 98% (active); in assay [3] (at 50.0 µM) it was 85.4% (active); in assay [4] (setting [7]), -8%; in assay [4] (setting [8]), 88% (active); in assay [4] (at 50.0 µM), 55.7%. The growth inhibition was -6% in assay [5] (setting [7]); 96% (active) in assay [5] (setting [8]); 40.1% in assay [5] (at 50.0 µM); -2% in assay [6] (setting [7]); 96% (active) in assay [6] (setting [8]); 79.2% (active) in assay [6] (at 50.0 µM).
